According to PubChem BioAssay (NCATS):
Several values for one entry are separate records, joined by “and”; a condition that tells them apart may be missing. Equal values may be shown once. A number with no mark means an inactive call. Results filed as inconclusive are left out. A call without a number means that no potency is given here. Activity calls are given as the source filed them. The call rests on the fitted dose curve; in most records, active means well fitted curve in the direction sought with a large enough effect; inconclusive means small, poorly fitted or top-dose-only effect, or another doubt; inactive means no such curve, though single readings can be large; an effect the other way counts as inactive or inconclusive.

How the values were obtained:
[1] = target: Cytochrome P450 3A4 (Homo sapiens) (UniProt P08684); assay: qHTS Assay for Activators of Cytochrome P450 3A4 (AID 885); further: nearly all actives have a fitted effect of over 65% in size
Sequence of Cytochrome P450 3A4 (Homo sapiens) (P08684 whole entry, looked up): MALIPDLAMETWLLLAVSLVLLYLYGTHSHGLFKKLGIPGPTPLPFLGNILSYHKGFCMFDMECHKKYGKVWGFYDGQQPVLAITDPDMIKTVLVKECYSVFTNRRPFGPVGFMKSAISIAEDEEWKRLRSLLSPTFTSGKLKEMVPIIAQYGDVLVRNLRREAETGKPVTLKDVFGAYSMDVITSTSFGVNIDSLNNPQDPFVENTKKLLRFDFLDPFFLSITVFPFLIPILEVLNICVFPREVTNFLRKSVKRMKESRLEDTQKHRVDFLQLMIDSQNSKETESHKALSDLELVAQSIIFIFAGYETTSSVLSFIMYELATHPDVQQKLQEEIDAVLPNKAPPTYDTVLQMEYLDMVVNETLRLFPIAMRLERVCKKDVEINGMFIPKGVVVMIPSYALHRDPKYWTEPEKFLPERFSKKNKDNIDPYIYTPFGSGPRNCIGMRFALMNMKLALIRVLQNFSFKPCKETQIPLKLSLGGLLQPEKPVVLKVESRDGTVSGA
Procedure, shortened: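 Activators are scored by enhanced luminescence from CYP3A4 conversion of luciferin-PPXE (25uM, equal to KM) to luciferin, after 60 min at RT with an NADPH-regenerating system.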

[2] = target: Cytochrome P450 2D6 (Homo sapiens) (UniProt P10635); assay: qHTS Assay for Inhibitors and Substrates of Cytochrome P450 2D6 (AID 891); further: nearly all actives have a fitted effect of over 60% in size; further: potency means the concentration at half of the fitted maximal effect
Sequence of Cytochrome P450 2D6 (Homo sapiens) (P10635 whole entry, looked up): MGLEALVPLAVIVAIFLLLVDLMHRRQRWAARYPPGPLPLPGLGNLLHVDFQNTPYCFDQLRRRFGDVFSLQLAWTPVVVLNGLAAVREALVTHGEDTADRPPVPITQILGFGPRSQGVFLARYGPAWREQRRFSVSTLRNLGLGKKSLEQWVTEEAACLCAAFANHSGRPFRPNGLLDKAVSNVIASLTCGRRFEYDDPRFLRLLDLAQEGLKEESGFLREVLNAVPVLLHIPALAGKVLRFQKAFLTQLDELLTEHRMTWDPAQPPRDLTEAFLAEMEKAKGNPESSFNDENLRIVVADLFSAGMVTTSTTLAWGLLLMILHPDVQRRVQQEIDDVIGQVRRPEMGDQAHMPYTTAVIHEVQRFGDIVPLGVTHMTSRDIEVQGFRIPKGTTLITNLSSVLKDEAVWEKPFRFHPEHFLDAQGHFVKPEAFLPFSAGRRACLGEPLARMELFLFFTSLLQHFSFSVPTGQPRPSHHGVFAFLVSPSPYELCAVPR
Procedure, shortened: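 Luminescent read-out of luciferin formed by 5 nM human CYP2D6 demethylating 30 uM Luciferin-ME EGE (Km level) over 60 min at room temperature after NADPH regeneration addition. Data normalized to full inhibition by 1.43 uM quinidine.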

[3] = target: Cytochrome P450 2C19 (Homo sapiens) (UniProt P33261); assay: qHTS Assay for Inhibitors and Substrates of Cytochrome P450 2C19 (AID 899); further: nearly all actives have a fitted effect of over 60% in size; further: potency means the concentration at half of the fitted maximal effect
Sequence of Cytochrome P450 2C19 (Homo sapiens) (P33261 whole entry, looked up): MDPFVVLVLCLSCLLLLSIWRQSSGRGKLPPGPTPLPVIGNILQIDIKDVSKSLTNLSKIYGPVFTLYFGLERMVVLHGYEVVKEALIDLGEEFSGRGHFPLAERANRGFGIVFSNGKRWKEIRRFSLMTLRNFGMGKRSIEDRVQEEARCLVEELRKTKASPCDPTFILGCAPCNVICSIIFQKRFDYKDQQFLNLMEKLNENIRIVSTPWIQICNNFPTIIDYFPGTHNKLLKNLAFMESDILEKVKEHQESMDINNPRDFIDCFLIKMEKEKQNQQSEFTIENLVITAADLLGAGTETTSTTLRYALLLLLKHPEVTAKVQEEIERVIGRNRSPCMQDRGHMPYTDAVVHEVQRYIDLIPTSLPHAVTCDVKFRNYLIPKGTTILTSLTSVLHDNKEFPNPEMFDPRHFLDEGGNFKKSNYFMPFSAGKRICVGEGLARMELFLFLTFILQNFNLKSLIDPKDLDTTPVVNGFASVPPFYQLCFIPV
Procedure, shortened: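 Luminescent read-out of luciferin formed from Luciferin-H EGE (10uM, equal to KM). Enzyme 5nM in 50mM KPO4; compound added, 10 min at 37C, then NADPH regenerating system for 60 min at 37C. Full inhibition defined by 57uM ketoconazole.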

[4] = Confirmation and Secondary Assay for Modulators of Hemoglobin Beta Chain Splicing at IVS2 654 locus (AID 910);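 further: HeLa cells stably carrying EGFP split by mutant beta-globin IVS2-654 intron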
Procedure, shortened: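 HeLa cells stably expressing EGFP interrupted by β-globin IVS2-654 intron, seeded overnight in Opti-MEM/2% FCS, then treated 2 days at 37 °C. Restored splicing read as total peak GFP intensity per well by laser scanning cytometry (488 nm excitation, 500–520 nm emission); 500 nM antisense PNA as control.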

[5] = Confirmation and Secondary Assay for Modulators of Hemoglobin Beta Chain Splicing at IVS2 705 locus (AID 930);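 further: HeLa cells stably expressing the EGFP-705 splicing reporter; GFP fluorescence per well restored by corrected splicing of the IVS2-705 intron in EGFP; series mostly up to about 46 µM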
Procedure, shortened: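 Assay measures total GFP intensity per well in HeLa EGFP-705 cells after 2 days with compound; mis-splicing normally truncates EGFP, so fluorescence indicates corrected splicing.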

With COC(=O)C/C=C\[C@@H](C)[C@@H](/C=N\O[C@@H](C)CN1CCCc2nc(C)c(C)cc21)OC the activity change, positive = activation [1] was -59.1% [at 11.4 µM].
Compound COC(=O)C/C=C\[C@@H](C)[C@@H](/C=N\O[C@@H]1O[C@H](COC(C)=O)[C@H](OC(C)=O)[C@H](OC(C)=O)[C@H]1OC(C)=O)OC has an activity change, positive = activation [1] of -32.3% [at 11.4 µM].
For COC(=O)C/C=C\[C@@H](C)[C@@H](/C=N\OC[C@@H](O)[C@H]1O[C@H]2OC(C)(C)O[C@H]2[C@@H]1O)OC, the activity change, positive = activation [1] was -43.3% [at 11.4 µM] and the Potency [2] was “inactive”.
With COC(=O)[C@@H]1C[C@@H]2CC[C@@H](O)C[C@@H]2N1Cc1ccc(C(F)(F)F)cc1 the Potency [1] was “inactive”.
With CO[C@H]1COC(=O)C/C=C\[C@@H](C)COC(=O)[C@@H](CCSC)NC(=O)C/C=C\[C@@H]1C the activity change, positive = activation [1] was -36.9% [at 11.4 µM] and -35.4% [at 11.4 µM].
With COC(=O)CN=C1OC(=O)N2C(=O)C3=C4C(C[C@H]5C(=O)N(c6ccccc6)C(=O)[C@H]5[C@H]4[C@@]12Cc1ccccc1)[C@H]1C(=O)N(c2ccccc2)C(=O)[C@H]1[C@H]3C (stereo partly specified) the Potency [1] was “inactive”.
For COC(=O)[C@@H]1C[C@@]2(O)[C@H](O)[C@H](O)[C@H](O)C[C@H]2N1Cc1cc(OC)cc(OC)c1, the Potency [1] was “inactive”.
CO[C@H]1COC(=O)[C@H]2CCCN2C(=O)C/C=C\[C@@H](C)[C@H](OC)COC(=O)C/C=C\[C@@H]1C gave an activity change, positive = activation [1] of -32.7% [at 11.4 µM].
For COc1ccc(OC2C=CC(C#Cc3ccc(C(C)(C)C)cc3)OC2CO)cc1 (stereo unspecified), the activity change, positive = activation [1] was -56.3% [at 11.4 µM] and the Potency [2] was “inactive”.
In the case of COC(=O)c1cccc(C23CC4(C2)[C@H](CN(CC2CCCCC2)[C@@H]4c2ccccc2)C3c2ccc(C(F)(F)F)cc2)c1 (stereo partly specified), the Potency [1] is reported as “inactive”.
CC[C@@H](c1ccccc1)n1c(=O)n2n(c1=O)[C@H]1[C@H](O)[C@H]3O[C@@H]3/C(=N/OCc3ccccc3)[C@@H]1CC2 gave an activity change, positive = activation [1] of -33.4% [at 11.4 µM].
CO[C@@H]1/C=C\CC(=O)N[C@@H](C)C(=O)OC[C@H](NS(=O)(=O)c2ccc(C)cc2)[C@H](C)/C=C\CC(=O)OC[C@H]1C showed an activity change, positive = activation [1] of -37.9% [at 11.4 µM].
For CC(=O)OC[C@@H]1O[C@H](C/C=N\O[C@@H](C)CN2CCCc3nc(C)c(C)cc32)C=C[C@@H]1OC(C)=O, the activity change, positive = activation [1] was -35.5% [at 11.4 µM] and the Potency [2] was 3160 nM (active).
With FC(F)(F)c1ccc(CN2C[C@@H]3C(c4ccc(C(F)(F)F)cc4)C4(c5cccnc5)CC3(C4)[C@H]2c2ccccc2)cc1 (stereo partly specified) the Potency [1] was “inactive”.
For COC(=O)c1cccc(C23CC4(C2)[C@H](CN(Cc2ccc(C(F)(F)F)cc2)[C@@H]4c2ccccc2)C3c2ccc(C(F)(F)F)cc2)c1 (stereo partly specified), the Potency [1] was “inactive”.
With FC(F)(F)c1ccc(C2[C@H]3CN(Cc4ccc(-c5ccccc5)cc4)[C@H](c4ccccc4)C34CC2(c2ccccc2)C4)cc1 (stereo partly specified) the Potency [1] was “inactive”.
For FC(F)(F)c1ccc(CN2C[C@@H]3C(c4ccc(Cl)nc4)C4(c5ccccc5)CC3(C4)[C@H]2c2ccccc2)cc1 (stereo partly specified), the Potency [1] was “inactive”.
In the case of CCc1cc2c(nc1CC)CCN(CC/C(C)=N/O[C@@H](C)CN1CCCc3nc(C)c(C)cc31)C2, the activity change, positive = activation [1] is reported as -50.2% [at 11.4 µM] and the Potency [2] is reported as 3980 nM (active).
For COC(=O)[C@@H]1C[C@@]2(O)[C@@H](O)[C@@H](O)[C@@H](O)C[C@H]2N1Cc1cc(F)ccc1F, the Potency [1] was “inactive”.
With COC(=O)c1cccc(C23CC4(C2)[C@H](CN(Cc2ccc(-c5ccccc5)cc2)[C@@H]4c2ccccc2)C3c2ccccc2)c1 (stereo partly specified) the Potency [1] was “inactive”.
In the case of CC(C)Cn1c(N)c(C(=O)COC(=O)c2cc(C(F)(F)F)nc3c(C(F)(F)F)cccc23)c(=O)n(C)c1=O, the Potency [1] is reported as “inactive”.
For CC(C)=NO[C@@H](C)CN1CCCCc2nc(C)c(C)cc21, the activity change, positive = activation [1] was -46.4% [at 11.4 µM] and the Potency [2] was 2510 nM (active).
With CC1CCC2C(=O)N3C(CCC(C)C3c3ccccc3Br)C(=O)N2C1c1ccc(C#CCN(C)C)cc1 (stereo unspecified) the activity change, positive = activation [1] was -38.2% [at 11.4 µM], the Potency [2] was “inactive” and the Potency [3] was “inactive”.
For CCCCCCCC#Cc1ccccc1C(NC(=O)OC)C(C(=O)OC)C(=O)OC (stereo unspecified), the activity change, positive = activation [1] was -56.4% [at 11.4 µM], the Potency [2] was “inactive” and the Potency [3] was 2510 nM (active).
For COc1cc(C2c3cc4c(cc3C(O)[C@H]3COC(=O)C23)OCO4)cc(OC)c1OC (stereo partly specified), the Potency [1] was “inactive”, the outcome [4] was “inactive” and the outcome [5] was “inactive”.
With O=C1[C@@H]2[C@H]3[C@H](O)[C@H](O)C/C(=N/OC[C@@H](O)COCc4ccco4)[C@H]3CC[C@H]2C(=O)N1c1ccc(F)cc1F the activity change, positive = activation [1] was -44.4% [at 11.4 µM] and the Potency [3] was “inactive”.
In the case of CC1CCC2C(=O)OC(CO)CN2C1c1ccc(Br)cc1 (stereo unspecified), the activity change, positive = activation [1] is reported as -46.2% [at 11.4 µM], the Potency [2] is reported as “inactive” and the Potency [3] is reported as 158 nM (active).
